# In PubChem BioAssay (Tox21):
# Records with an inconclusive call do not appear. Where a call stands in place of a potency, no number is given. A number with no mark means an inactive call. Calls of active or inactive are those of the source. Unless noted, the call rests on the fitted dose curve; in most records, active means well fitted inhibition curve with a large enough effect in the repeat runs; inconclusive means weak or mixed curves; inactive means no such curve, though single readings can be large or run the other way.
# Experiment: qHTS assay to identify small molecule agonists of H2AX - cell viability counter screen (AID 1224847; calls by dose curve; further: nearly all actives have a fitted effect of over 30% in size)
# Conditions: CHO-K1 viability, CellTiter-Glo luminescence, 3 h; series mostly up to 154 µM
# Outline: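 Quantitative HTS viability measurement: CHO-K1 wild-type cells in serum (10% FBS) medium, short 3 hr drug exposure at 37C with 0.76% DMSO, CellTiter-Glo luminescent detection.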
# Potency means the concentration at half of the fitted maximal effect.
row,SMILES,Potency
1,CCCCCCCCCCCCOCCOCCOCCOCCOCCOCCOCCOCCOCCO,55.2 µM (active)
2,COc1c(C)c2c(c(O)c1C/C=C(\C)CCC(=O)OCCN1CCOCC1)C(=O)OC2,inactive
3,O=C1CCc2ccc(OCCCCN3CCN(c4cccc(Cl)c4Cl)CC3)cc2N1,55.2 µM (active)
4,Sc1nc2ccccc2s1,inactive
5,CCC(C)(CCC(C)C)C(=O)[O][Sn]([CH3])([CH3])[O]C(=O)C(C)(CC)CCC(C)C (centres undefined),inactive
6,CCCCC/C=C\C/C=C\CCCCCCCC(=O)O,inactive
7,COC(=O)C1=C(C)NC(C)=C(C(=O)OCCN2CCN(C(c3ccccc3)c3ccccc3)CC2)C1c1cccc([N+](=O)[O-])c1 (centres undefined),inactive
8,Oc1ccccc1O,inactive
9,Cc1cc(C(C)(C)C)c(O)c(C)c1Cn1c(=O)n(Cc2c(C)cc(C(C)(C)C)c(O)c2C)c(=O)n(Cc2c(C)cc(C(C)(C)C)c(O)c2C)c1=O,inactive
10,C=CCCC(=O)/C=C/C1C(C)=CCCC1(C)C (centres undefined),89.8 µM (active)
11,CC(C)(C)c1csc(-c2cc3cc(OCc4ccccc4CC(=O)O)ccc3o2)n1,113 µM (active)
12,COC(=O)Nc1nc2ccc(C(=O)c3ccccc3)cc2[nH]1,inactive

# Experiment: qHTS assay to identify small molecule antagonists of the estrogen related receptor (ERR) signaling pathway from Tox21 library (AID 1224848); further: nearly all actives have a fitted effect of over 50% in size
# Conditions: ERR reporter cell line, luciferase antagonist mode, 18 h; series mostly up to 92.4 µM
# Outline: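 ERR reporter cell line (from NTP) seeded 2,000 cells/well, rested 6 h at 37 C/5% CO2, then pin-dosed with compounds in DMSO. After 18 h at 37 C, ONE-Glo added; luminescence read after 30 min at room temperature.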
SMILES,Potency,"activity, negative = inhibition"
CN1CCN2c3ccccc3Cc3ccccc3C2C1 (centres undefined),inactive,
CNc1ccc([N+](=O)[O-])cc1,inactive,
Clc1ccnc(Cl)n1,inactive,
CC1(C)CCC[C@]2(C)[C@H]3CCO[C@]3(C)CC[C@@H]12,inactive,
O=C(O)O,,10.7% [at 8.39 µM]
Cc1cc(C)c(/C=C2\C(=O)Nc3ccccc32)[nH]1,inactive,
COC1=C(OC)C(=O)C(CCCCCCCCCCO)=C(C)C1=O,18.8 µM (active),
CCCCCCCCCCCCOCCOCCOCCOCCOCCOCCOCCOCCOCCO,2.98 µM (active),
COc1c(C)c2c(c(O)c1C/C=C(\C)CCC(=O)OCCN1CCOCC1)C(=O)OC2,inactive,
O=C1CCc2ccc(OCCCCN3CCN(c4cccc(Cl)c4Cl)CC3)cc2N1,11.9 µM (active),
Sc1nc2ccccc2s1,inactive,
COC(=O)C1=C(C)NC(C)=C(C(=O)OCCN2CCN(C(c3ccccc3)c3ccccc3)CC2)C1c1cccc([N+](=O)[O-])c1 (centres undefined),11.9 µM (active),
Nc1cc(Cl)c(O)c(Cl)c1,inactive,
CC[N+](CC)(CC)CCOc1ccc(/C=C/c2ccccc2)cc1,7.5 µM (active),
CC1(C)[C@@H](O)CC[C@]2(C)[C@H]3C(=O)C=C4[C@@H]5C[C@@](C)(C(=O)O)CC[C@]5(C)CC[C@@]4(C)[C@]3(C)CC[C@@H]12,inactive,
CCO[C@@H]1O[C@H](C(COCc2ccccc2)OCc2ccccc2)[C@H](OCc2ccccc2)[C@H]1O (some centres undefined),29.8 µM (active),
Cc1ccc(O)c(O)c1,inactive,
